High-throughput results from PubChem BioAssay.
Luciferase inh – blocks purified firefly luciferase enzyme activity. P08659. purified P. pyralis luciferase, luminescence, biochemical. Potency, µM (titrated, usually from 115 µM), most hits filed as inhibitors. 76,000 tested, 2.5% active. AID 1347043; further: on the % scale 0 is the no-effect control and ±100 the full control effect; nearly all actives have a fitted effect of over 65% in size
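Luminescence read by CCD imager after adding enzyme (10nM final) to wells holding compound, titrated in qHTS. Substrates 10uM each D-luciferin and ATP; buffer 50mM Tris acetate pH 7.5, 10mM Mg acetate, Tween-20, BSA.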
HEK cytotox – kills HEK 293 cells | HEK 293 viability, ATP luminescence (CellTiter-Glo), 48-72 h | Potency, µM (titrated, usually from 115 µM), for the others: top-dose activity change, negative = cytotoxicity, usual class: inhibitors | 94,000 tested, 6.6% active; further: on the % scale 0 is the no-effect control and ±100 the full control effect; nearly all actives have a fitted effect of over 60% in size
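Luminescence from cellular ATP, measured with CellTiter-Glo, indicates HEK 293 viability. Cells plated at 250 cells/well are treated with compound for 48 or 72 hr at 37 degree Celsius before reagent addition.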
NIH3T3 tox – kills NIH 3T3 cells | NIH 3T3 viability, CellTiter-Glo ATP luminescence, 48-72 h | Potency, µM (doses to about 96.7 µM), without a hit: at the highest dose activity change, negative = cytotoxicity, hits mostly inhibitors | 94,000 tested, 4.3% active | AID 1345082; further: on the % scale 0 is the no-effect control and ±100 the full control effect; nearly all actives have a fitted effect of over 55% in size
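Cytotoxicity was measured by CellTiter-Glo ATP luminescence after 48 or 72 h compound exposure at 37 °C. Mouse NIH 3T3 fibroblasts were seeded at 400 cells/well and dosed by 23 nL pin transfer.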
hNpr1 antagonist – blocks ANP-stimulated signaling of human Npr1 receptor; P16066; HEK293 hNpr1 GloSensor cGMP, ANP-stimulated luminescence; Potency, µM (titrated, usually from 46.3 µM), inactives show at the highest dose activity change, negative = inhibition, most hits filed as inhibitors; 76,000 tested, 1.6% active; calls by dose curve; further: on the % scale 0 is the no-effect control and ±100 the full control effect; nearly all actives have a fitted effect of over 60% in size
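HEK293 cells stably expressing human Npr1 and cGMP GloSensor pGS-40F, loaded 2 h with 2% GloSensor reagent, given compound 30 min at room temperature. Luminescence read before and 20 min after 0.1 nM hNppA.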
Npr1 antag conf – confirmation of human Npr1 natriuretic peptide receptor antagonists | Potency, µM (highest dose often 57.6 µM), for the others: top-dose activity change, negative = inhibition, actives largely listed as inhibitors | shares compounds with hNpr1 antagonist | AID 1347044 | 1,400 tested, 76% active | HEK293 hNpr1 cGMP GloSensor luminescence, ANP-stimulated; calls by dose curve; further: nearly all actives have a fitted effect of over 70% in size
Npr2 selectivity – selectivity test of Npr1 antagonists against human Npr2; Potency, µM (series often up to 57.6 µM), inactives show at the highest dose activity change, negative = inhibition, most hits filed as inhibitors; shares compounds with hNpr1 antagonist; HEK293 hNpr2 GloSensor cGMP luminescence, CNP-stimulated; 1,400 tested, 67% active; calls by dose curve; further: nearly all actives have a fitted effect of over 70% in size
FLuc counter – FLuc enzyme inhibition, Npr1 counter-screen; shares compounds with hNpr1 antagonist; purified FLuc enzyme, luminescence, Km substrate; Potency, µM (titrated, usually from 57.6 µM), for inactives: at the top dose activity change, negative = inhibition, usual class: inhibitors; 1,400 tested, 0.7% active; further: series mostly up to about 58 µM; 0% is about no effect
GloSensor cGMP – reduces cGMP signal in GloSensor control cells; shares compounds with hNpr1 antagonist; HEK293 GloSensor cGMP, SNP-stimulated, luminescence; Potency, µM (doses to about 57.6 µM), inactives show top-dose activity change, negative = inhibition, actives largely listed as inhibitors; 1,400 tested, 69% active; calls by dose curve; further: on the % scale 0 is the no-effect control and ±100 the full control effect; nearly all actives have a fitted effect of over 70% in size
An asterisk follows results filed as active; i = inactive; ? = inconclusive; . = no result given; [ ] = another dose, or the depositor's remark. Sampled rows, rich in hits. Any-hit rate of the full collection: about 11%. Unless noted, the call rests on the fitted dose curve; in most records, active means well fitted curve in the direction sought with a large enough effect; inconclusive means small, poorly fitted or top-dose-only effect, or another doubt; inactive means no such curve, though single readings can be large; an effect the other way counts as inactive or inconclusive. Potency means the concentration at half of the fitted maximal effect.

SMILES | Luciferase inh | HEK cytotox | NIH3T3 tox | hNpr1 antagonist | Npr1 antag conf | Npr2 selectivity | FLuc counter | GloSensor cGMP
COc1ccc(C(CC(=O)NCc2ccccc2)c2c[nH]c3ccccc23)cc1OC (stereo not given) | i | 3% | -12% | -9% | . | . | . | .
COc1ccc(CNC(=O)c2ccc(Cn3ccn4nc5c(c4c3=O)CCCC5)cc2)cc1 | i | 20µM* | ? | 11µM* | 27µM* | 27µM* | 1% | 27µM*
CCNC[C@H]1O[C@H](Cc2cc(-c3ccc(F)cc3)on2)CC[C@@H]1O | ? | ? | ? | ? | ? | -21%[86.2 µM] | -26%[86.2 µM] | ?
CCOc1ccccc1C1NC(=O)N(CC(=O)Nc2ccc(OC)c(Cl)c2)C2=C1C(=O)OC2 (stereo not given) | ? | -19% | ? | -28% | . | . | . | .
CC(C)c1noc(-c2cn(C3CCN(C(=O)c4ccc(OC(F)(F)F)cc4)C3)nn2)n1 (stereo not given) | i | ? | ? | 14µM* | 14µM* | 19µM* | 2% | 15µM*
Cc1cc(C)cc(-c2cccc(CN)c2)c1 | . | 56µM* | 40µM* | . | 35µM* | 31µM* | 5%[86.2 µM] | ?
O=C(NC1CCCC1)c1cc2c(s1)CCN(C(=O)c1ccc(F)cc1)C2 | i | -4% | -4% | -6% | . | . | . | .
COc1ccc(CNC(=O)c2ccc3c(c2)N(C(=O)c2ccc(F)cc2)CC3)cc1OC | i | 32µM* | ? | 2.2µM* | 3.1µM* | 3.9µM* | -1% | 3.1µM*
NC(=O)Cc1c[nH]c2ncc(-c3ccc(Oc4ccccc4)cc3)cc12 | i | 35µM* | 22µM* | 7.9µM* | 7.9µM* | 11µM* | -22%[86.2 µM] | 7.9µM*
COc1ccc(-c2noc(-c3cccn3CC(=O)NCCC3=CCCCC3)n2)cc1F | i | -1% | -6% | -1% | . | . | . | .
CSc1nccc(N2CCC3(CC2)CC(=O)N(CC(C)C)C3)n1 | i | ? | ? | 7.1µM* | 6.9µM* | 11µM* | -1% | 5.4µM*
CCc1noc(-c2cn(C3CCN(C(=O)c4ccc(C(C)(C)C)cc4)C3)nn2)n1 (stereo not given) | i | ? | ? | 16µM* | 24µM* | ? | -6% | 27µM*
O=C(c1ccc(F)cc1F)N1CCC2(CC1)N=C(c1ccc(Cl)cc1)NO2 | i | ? | ? | 14µM* | 24µM* | 24µM* | -4% | 22µM*
O=C1c2cc(N3CCOCC3)nc(-c3cccc(F)c3)c2CN1Cc1ccccc1 | i | ? | ? | ? | 28µM* | ? | -1%[86.2 µM] | ?
CC(C)C(=O)NCC1CN(Cc2ccccc2)C(=O)c2c(ccnc2-c2ccc(OCC(=O)O)cc2)O1 (stereo not given) | i | 25µM* | ? | 5.6µM* | 5.4µM* | 6.1µM* | 3% | 4.8µM*
COc1ccc(C(=O)N2CCCC(C(=O)N3CCC4(CC3)CC(=O)Nc3ccccc3O4)C2)cc1 (stereo not given) | . | ? | -31% | . | . | . | . | .
O=C(Nc1ccccc1)O[C@@H]1CO[C@H]2[C@@H]1OC[C@@H]2NC(=O)c1ccc2c(c1)OCO2 | i | ? | ? | 32µM* | ? | ? | -11%[86.2 µM] | ?
COc1ccc(CN2Cc3[nH]cnc3C[C@H]2C(=O)NCc2ccco2)cc1 | i | ? | -26%[174 µM] | 2%[70.6 µM] | . | . | . | .
CCN1CCN(C(=O)c2cc(-c3ccc(F)cc3)nc3c2cnn3C)CC1 | . | -3%[172 µM] | ? | . | . | . | . | .
COc1ccccc1Nc1cnc2ccc(-c3ccccc3OC)nn12 | i | ? | ? | -9%[70.6 µM] | . | . | . | .
O=C(N1CCC(c2ccccc2)CC1)C1(c2ccc(Cl)cc2)CCOCC1 | . | ? | ? | . | ? | ? | 4% | -19%
O=C(Nc1ccc(Cl)cc1)c1nc2c(o1)CCN(CC1CC1)CC2 | i | ? | ? | ? | ? | -26%[86.2 µM] | -22%[86.2 µM] | ?
CC1=C(C(=O)NCC2CCCCC(=O)N2)C2(CCCCC2)OC1=O (stereo not given) | . | -10% | -13% | . | . | . | . | .
COc1cc(NC(=O)c2cc3n(n2)CC(c2ccc(Br)cc2)OC3)cc(OC)c1OC (stereo not given) | i | ? | ? | ? | ? | -25% | -3% | -19%
COc1ccc(-c2nnc(C[C@@H]3C[C@@H](C(C)C)[C@H](CNc4ccccn4)C=C3C)o2)cc1 | i | 25µM* | 35µM* | 16µM* | 22µM* | 28µM* | -1%[86.2 µM] | 22µM*
SMILES | Luciferase inh | HEK cytotox | NIH3T3 tox | hNpr1 antagonist | Npr1 antag conf | Npr2 selectivity | FLuc counter | GloSensor cGMP
CCCc1nc(NCc2nc(Cc3cccs3)no2)c2cnn(C)c2n1 | i | 45µM* | ? | 13µM* | 22µM* | 22µM* | 5% | 22µM*
Cc1cc(=O)n(CC(=O)NCCCc2ccccc2)c(N2CCc3ccccc3C2)n1 | i | 45µM* | ? | ? | ? | ? | 0% | -24%
CN1CCN(Cc2ccc(-c3ccc(C(C)(C)C#N)cc3)nc2)CC1 | i | ? | ? | 0% | . | . | . | .
O=C1NC(=NC2CCCC2)C2(CCCN(Cc3cccnc3)C2)N1c1cc(F)cc(F)c1 (stereo not given) | . | 2% | 25µM* | . | -16% | 0% | 3% | -8%
O=C(NCc1ccc2c(c1)OCO2)c1csc(N2CCN(c3ccc(F)cc3)CC2)n1 | i | 28µM* | ? | 10µM* | 8.6µM* | 11µM* | -1% | 9.7µM*
Cc1cc(C(=O)NC(C)c2cnc(N3CCCCCCC3)nc2C)n[nH]1 (stereo not given) | i | ? | ? | 10µM* | 22µM* | 24µM* | 0% | 22µM*
COc1ccc(C2Cn3nnc(C(=O)NC4CCCCCCC4)c3CO2)cc1 (stereo not given) | i | ? | ? | ? | ? | ? | -1% | 19µM*
Cc1nnc(N2CCC(CO)(CN3CCCC3)CC2)c2ccccc12 | i | -22% | -1% | -1% | . | . | . | .
COc1cc(N2CCC(CO)(Cc3ccccc3C(F)(F)F)CC2)ncn1 | i | ? | ? | 11µM* | 19µM* | 19µM* | -2% | 15µM*
